Source: PubChem BioAssay (NCI)
This is part of a sample that, as a whole, favours compounds with a hit. Of some 83,000 tested, about 20% had one in any assay.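 The test compound was applied at a single concentration to cells in 96-well plates for 48 hours, and percent growth was recorded.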 The source made the active and inactive calls. The calls were made as follows: active = growth percent below 10; inactive = the rest.

Tests used:
Test in all cases: NCI-60 one-dose screen, 48 h (100 = growth as untreated, 0 = no growth, -100 = all killed)
Conditions in all cases: 10 µM unless noted
DU-145 prostate = system: DU-145 prostate
K-562 leukemia = system: K-562 leukemia
MALME-3M melanoma = system: MALME-3M melanoma
MDA-MB-231 breast = system: MDA-MB-231 breast
RXF 393 renal = system: RXF 393 renal
SF-268 CNS = system: SF-268 CNS
SF-295 CNS = system: SF-295 CNS
SF-539 CNS = system: SF-539 CNS
UACC-257 melanoma = system: UACC-257 melanoma
M14 melanoma = system: M14 melanoma
HCT-15 colon = system: HCT-15 colon
HT29 colon = system: HT29 colon
SNB-75 CNS = system: SNB-75 CNS
SNB-19 CNS = system: SNB-19 CNS
U251 CNS = system: U251 CNS
PC-3 prostate = system: PC-3 prostate
SK-MEL-5 melanoma = system: SK-MEL-5 melanoma
UACC-62 melanoma = system: UACC-62 melanoma
LOX IMVI melanoma = system: LOX IMVI melanoma
SK-MEL-28 melanoma = system: SK-MEL-28 melanoma

Measured: growth

CNc1ccc(NC)c2c1C(=O)c1ccccc1C2=O
inactive: DU-145 prostate 92.6% | K-562 leukemia 96% | MALME-3M melanoma 120% | MDA-MB-231 breast 77.2% | RXF 393 renal 75% | SF-268 CNS 76.4% | SF-295 CNS 65.9% | SF-539 CNS 56% | UACC-257 melanoma 85.2% | M14 melanoma 113% | HCT-15 colon 77.1% | HT29 colon 98.7% | SNB-75 CNS 52.3% | SNB-19 CNS 85.5% | U251 CNS 87% | PC-3 prostate 84% | SK-MEL-5 melanoma 93.6% | UACC-62 melanoma 87.9% | LOX IMVI melanoma 84.9% | SK-MEL-28 melanoma 102%

CCN(CC)CCN1CC(O)=C(c2nc(-c3ccc(Cl)cc3)cs2)C1=N
inactive: DU-145 prostate 66.4% | MDA-MB-231 breast 12.6% | RXF 393 renal 25% | SF-295 CNS 24% | SNB-75 CNS 46.7% | SNB-19 CNS 66.3% | PC-3 prostate 76%
active: K-562 leukemia 1.62% | MALME-3M melanoma -44.3% | SF-268 CNS 4.19% | SF-539 CNS -69.8% | UACC-257 melanoma -38.4% | M14 melanoma -57.1% | HCT-15 colon -13.4% | HT29 colon -18.1% | U251 CNS -48.2% | SK-MEL-5 melanoma -1.71% | UACC-62 melanoma -81.4% | LOX IMVI melanoma -61.4% | SK-MEL-28 melanoma -66.7%

CCSC1=NC2C(N(CC)C(=O)N2CC)N1/N=C/C=C/c1ccccc1[N+](=O)[O-] (stereo not given)
active: DU-145 prostate 5.79% | MDA-MB-231 breast -1.7% | SF-295 CNS 8.87% | SF-539 CNS -26.3% | M14 melanoma 6.53% | HT29 colon 3.47% | SK-MEL-5 melanoma -38.6%
inactive: K-562 leukemia 10.4% | MALME-3M melanoma 36.2% | RXF 393 renal 41.5% | SF-268 CNS 45.2% | UACC-257 melanoma 61.1% | HCT-15 colon 10.7% | SNB-75 CNS 23.8% | SNB-19 CNS 22.1% | U251 CNS 12.7% | PC-3 prostate 22.9% | UACC-62 melanoma 25.5% | LOX IMVI melanoma 14.3% | SK-MEL-28 melanoma 54.5%

COC(=O)[C@]12CC[C@@H](C)[C@H](C)[C@@H]1C1=CC[C@@H]3[C@@]4(C)C(C=O)=C[C@@](C)(COC(C)=O)[C@@H]4[C@H](O)C[C@@]3(C)[C@]1(C)CC2
active: DU-145 prostate -73.1% | K-562 leukemia 4.82% | MALME-3M melanoma -79.2% | MDA-MB-231 breast -39.2% | RXF 393 renal -82% | SF-268 CNS 1.2% | SF-295 CNS -30% | SF-539 CNS -55.4% | UACC-257 melanoma -58.6% | M14 melanoma -43.3% | HCT-15 colon -62.7% | HT29 colon -52.8% | SNB-75 CNS -9.48% | U251 CNS -46.7% | PC-3 prostate 8.44% | SK-MEL-5 melanoma -93.3% | UACC-62 melanoma -46.7% | LOX IMVI melanoma -99.1% | SK-MEL-28 melanoma -52.6%
inactive: SNB-19 CNS 29.4%

COc1cc(C2NC(=O)c3ccccc3N2)ccc1OCCCCCOc1c(OC)cc(C2=NOC(c3cc(OC)c(OC)c(OC)c3)C2)cc1OC (stereo not given)
active: SK-MEL-5 melanoma -2.4%
inactive: DU-145 prostate 118% | K-562 leukemia 59.7% | MALME-3M melanoma 53.9% | MDA-MB-231 breast 82.5% | RXF 393 renal 104% | SF-268 CNS 67.4% | SF-295 CNS 24.9% | SF-539 CNS 83.2% | UACC-257 melanoma 44% | M14 melanoma 84.3% | HCT-15 colon 73% | HT29 colon 94.2% | SNB-75 CNS 101% | SNB-19 CNS 80.2% | U251 CNS 84.2% | PC-3 prostate 36.8% | UACC-62 melanoma 53.3% | LOX IMVI melanoma 61% | SK-MEL-28 melanoma 69.4%

COc1ccc(-c2csc(C3=C(O)CN(C(C)C)C3=N)n2)cc1OC
inactive: DU-145 prostate 108% | K-562 leukemia 87.7% | MALME-3M melanoma 96.4% | MDA-MB-231 breast 81.1% | RXF 393 renal 83.6% | SF-268 CNS 117% | SF-295 CNS 113% | SF-539 CNS 88.9% | UACC-257 melanoma 105% | M14 melanoma 136% | HCT-15 colon 103% | HT29 colon 102% | SNB-75 CNS 112% | SNB-19 CNS 104% | U251 CNS 98.3% | PC-3 prostate 35.3% | SK-MEL-5 melanoma 82.5% | UACC-62 melanoma 97.3% | LOX IMVI melanoma 94.1% | SK-MEL-28 melanoma 123%

C#Cc1cccc(NC(=O)c2ccc(NC(=O)CCl)cc2)c1
inactive: DU-145 prostate 42.4% [8.25 µM] | RXF 393 renal 47.9% [8.25 µM] | SF-295 CNS 75.4% [8.25 µM] | UACC-257 melanoma 43.3% [8.25 µM] | HT29 colon 34.5% [8.25 µM] | SNB-75 CNS 32.2% [8.25 µM] | SK-MEL-28 melanoma 54% [8.25 µM]
active: K-562 leukemia 7.87% [8.25 µM] | MALME-3M melanoma -83.5% [8.25 µM] | MDA-MB-231 breast -22.8% [8.25 µM] | SF-268 CNS -8.76% [8.25 µM] | SF-539 CNS -94.7% [8.25 µM] | M14 melanoma -60.6% [8.25 µM] | HCT-15 colon -57% [8.25 µM] | SNB-19 CNS 8.27% [8.25 µM] | U251 CNS -90.1% [8.25 µM] | PC-3 prostate -46.6% [8.25 µM] | SK-MEL-5 melanoma -56.7% [8.25 µM] | UACC-62 melanoma 7.2% [8.25 µM] | LOX IMVI melanoma -77.5% [8.25 µM]
